Measurements: PubChem BioAssay AID1159580 (chemical genetic matrix, 2015)
Several values for one entry are separate records, joined by “and”; a condition that tells them apart may be missing. Equal values may be shown once. Out of some 5,500 compounds screened, about 2,000 (36%) were called active. Inconclusive results (about 18%) are left out. No stated cut-off is given here; in the data, active means normalized growth mostly below about 0.91 (no sharp cut-off); inconclusive means no clear call, values can overlap the other calls; inactive means mostly above about 0.92. The list shows a part of the results.

Experiment: chemical genetic growth profiling, strain panel (AID 1159580);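 further: tested at 20 µM; growth read once vehicle control cultures reached saturation at 30 °C; 1 = growth at the plate median or of vehicle wells; lower values mean less growth of the strain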
Details: S. cerevisiae deletion strains, growth OD

Measured: normalized growth

N[C@@H](CCC(=O)N[C@@H](CS)C(=O)NCC(=O)O)C(=O)O
inactive: locus YAL021C, strain ccr4, hits give low values 1 | locus YAL026C, strain drs2, hits give low values 1.04 | locus YAL030W, strain snc1, hits give low values 0.986 | locus YBL061C, strain skt5, hits give low values 1.01 | locus YBR009C, strain hhf1, hits give low values 0.988 | locus YBR021W, strain FUR4, hits give low values 1.05 | locus YBR023C, strain chs3, hits give low values 1.01 | locus YBR171W, strain sec66, hits give low values 0.981 | locus YBR229C, strain ROT2, hits give low values 1.01 | locus YBR231C, strain swc5, hits give low values 0.972 | locus YBR279W, strain paf1, hits give low values 1 | locus YCL011C, strain gbp2, hits give low values 1.01 | locus YCL016C, strain dcc1, hits give low values 1.02 | locus YCL029C, strain bik1, hits give low values 0.998 | locus YCL061C, strain MRC1, hits give low values 0.99 | locus YCL069W, strain vba3, hits give low values 1.01 | locus YCR088W, strain abp1, hits give low values 0.998 | locus YDL005C, strain med2, hits give low values 0.985 | locus YDL035C, strain GPR1, hits give low values 1.01 | locus YDL040C, strain nat1, hits give low values 0.989 | locus YDL074C, strain BRE1, hits give low values 0.987 | locus YDL101C, strain DUN1, hits give low values 0.991 | locus YDL185W, strain tfp1, hits give low values 0.947 | locus YDL192W, strain arf1, hits give low values 0.988 | locus YDR001C, strain nth1, hits give low values 0.993 | locus YDR069C, strain doa4, hits give low values 0.975 | locus YDR101C, strain arx1, hits give low values 0.992 | locus YDR137W, strain rgp1, hits give low values 1.03 | locus YDR159W, strain sac3, hits give low values 0.943 | locus YDR162C, strain NBP2, hits give low values 0.998 | locus YDR195W, strain ref2 0.927 | locus YDR297W, strain sur2, hits give low values 0.984 | locus YDR318W, strain mcm21, hits give low values 0.993 | locus YDR334W, strain swr1, hits give low values 0.998 | locus YDR335W, strain msn5, hits give low values 0.987 | locus YDR388W, hits give low values 0.998 | locus YDR392W, strain spt3, hits give low values 1 | locus YDR502C, strain sam2, hits give low values 0.987 | locus YEL003W, strain gim4, hits give low values 0.992 | locus YEL037C, strain rad23, hits give low values 0.995 | locus YEL061C, strain CIN8 (second series), hits give low values 0.996 | locus YEL061C, strain CIN8, hits give low values 0.991 | locus YER015W, strain faa2, hits give low values 1 | locus YER016W, strain bim1, hits give low values 1.02 | locus YER110C, hits give low values 0.971 | locus YER111C, strain swi4, hits give low values 1.01 | locus YER155C, strain BEM2 (second series), hits give low values 0.963 | locus YER155C, strain BEM2, hits give low values 0.998 | locus YER167W, strain BCK2, hits give low values 1 | locus YFR010W, strain ubp6, hits give low values 1 | locus YGL078C, strain dbp3, hits give low values 0.99 | locus YGL086W, strain mad1, hits give low values 0.987 | locus YGL167C, strain pmr1, hits give low values 0.988 | locus YGL173C, strain kem1, hits give low values 0.977 | locus YGL227W, strain vid30, hits give low values 0.992 | locus YGL240W, strain doc1, hits give low values 0.973 | locus YGL248W, strain PDE1, hits give low values 0.999 | locus YGL253W, strain hxk2, hits give low values 1.02 | locus YGR135W, strain pre9, hits give low values 0.978 | locus YGR252W, strain gcn5, hits give low values 0.995 | locus YHR013C, strain ard1, hits give low values 0.996 | locus YHR027C, strain rpn1, hits give low values 1.01 | locus YHR030C, strain SLT2, hits give low values 0.992 and 0.922 | locus YHR079C, strain IRE1 (second series), hits give low values 0.985 | locus YHR079C, strain IRE1, hits give low values 0.928 | locus YHR094C, strain hxt1, hits give low values 0.996 | locus YHR129C, strain ARP1, hits give low values 1 | locus YHR142W, strain chs7, hits give low values 1.03 | locus YHR200W, strain rpn10, hits give low values 0.981 | locus YIL066C, strain RNR3, hits give low values 1.01 | locus YIL073C, strain SPO22, hits give low values 0.952 | locus YIL125W, strain kgd1, hits give low values 0.996 | locus YIR030C, strain dcg1, hits give low values 0.991 | locus YJL092W, strain hpr5, hits give low values 0.998 | locus YJL095W, strain BCK1 (second series), hits give low values 1.01 | locus YJL095W, strain BCK1, hits give low values 0.97 and 1.03 | locus YJL115W, strain asf1, hits give low values 0.972 | locus YJL129C, strain trk1, hits give low values 0.975 | locus YJL134W, strain LCB3, hits give low values 0.995 | locus YJL154C, strain vps35, hits give low values 0.998 | locus YJL164C, strain tpk1, hits give low values 1.01 | locus YJL166W, strain qcr8, hits give low values 0.973 | locus YJL168C, strain set2, hits give low values 0.994 | locus YJL187C, strain SWE1 (second series), hits give low values 0.987 | locus YJR043C, strain POL32, hits give low values 0.992 | locus YJR066W, strain TOR1, hits give low values 0.923
